# Screens from PubChem BioAssay.
# TEAD-YAP inh – TEAD-YAP interaction inhibition, primary screen, TEAD-YAP interaction inhibitor project, luminescence, HEK-TIYL cells | inhibition, % at 9.12 µM | 1.4% of 640,000 active | TEAD-Gal4/YAP UAS-luciferase luminescence | AID 1259422, 2018; in the data active = inhibition above about 32%
# FBW7 act – FBW7 E3 ligase activators, primary screen, biochemical, AlphaScreen, human. AlphaScreen FBW7–phospho-cyclin E peptide binding, activator screen. normalized activity (activation), % at 26.1 µM. 0.13% of 650,000 active; in the data active = normalized activity above about 1.9%;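 also: purified mutant Fbw7 with reduced substrate affinity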
# MITF primary – MITF inhibitors, primary screen, biochemical, AlphaScreen, human; Microphthalmia-associated transcription factor (Homo sapiens), O75030; 0.91% of 650,000 active; AlphaScreen MITF homodimerization, bead proximity signal; inhibition, % at 2.6 µM; in the data active = inhibition above about 50%
# Target sequence (O75030 whole entry, looked up): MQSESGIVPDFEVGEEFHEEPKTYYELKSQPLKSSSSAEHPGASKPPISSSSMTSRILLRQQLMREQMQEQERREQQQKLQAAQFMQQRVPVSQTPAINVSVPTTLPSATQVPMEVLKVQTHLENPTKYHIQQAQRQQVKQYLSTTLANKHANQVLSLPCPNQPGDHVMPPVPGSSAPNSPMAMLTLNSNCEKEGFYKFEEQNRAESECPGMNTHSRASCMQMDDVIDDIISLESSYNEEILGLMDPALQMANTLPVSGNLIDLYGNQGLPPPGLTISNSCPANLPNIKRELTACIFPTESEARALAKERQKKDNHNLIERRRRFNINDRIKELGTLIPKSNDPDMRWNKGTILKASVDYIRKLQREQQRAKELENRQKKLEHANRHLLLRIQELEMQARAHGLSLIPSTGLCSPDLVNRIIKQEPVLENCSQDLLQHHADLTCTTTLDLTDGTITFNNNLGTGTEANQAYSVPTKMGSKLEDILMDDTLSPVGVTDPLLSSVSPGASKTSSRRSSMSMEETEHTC
# GPR151 activ – activators of human GPR151, primary screen, cell-based, PathHunter beta-arrestin, luminescence. activation, % at 11.2 µM. 1% of 650,000 active. PathHunter beta-arrestin GPR151 cells. G-protein coupled receptor 151 (Homo sapiens), Q8TDV0; in the data active = activation above about 4.9%
# GPR151 conf act – GPR151 activators, triplicate retest, confirmation, cell-based, PathHunter beta-arrestin, luminescence. shares compounds with GPR151 activ. activation, % at 11.2 µM. 6,700 tested, under 10 active. GPR151 PathHunter beta-arrestin cells, 90 min; % of EA-reagent control over plate median;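 active = mean percent activation across replicates above the confirmation screen cutoff of 4.91%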
# GPR119 ag – GPR119 activators in beta-arrestin cells, counter-screen for GPR151 activator project, cell-based, PathHunter beta-arrestin, luminescence, triplicate; shares compounds with GPR151 activ; 90 min; 0 = compound-well median, 100 = enzyme-acceptor control; activation, % at 11.2 µM; 0.3% of 6,700 active; AID 1508611, 2020;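 active = mean percent activation in the counterscreen above 29.09%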;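 also: counterscreen on off-target GPR119 to flag nonselective hits from the GPR151 activator screen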
# Numbers stand for hits; - = inactive; . = no result shown. Shown are actives, neighbours in structure and some others; about 3.4% of the full set was active somewhere.
SMILES,TEAD-YAP inh,FBW7 act,MITF primary,GPR151 activ,GPR151 conf act,GPR119 ag
O=C(Nc1cc(C(F)(F)F)cc(C(F)(F)F)c1)C1CC1,-,-,-,10.3,-,-
CCOC(=O)CS(=O)(=O)c1ccc(C(=O)N(CC)Cc2ccccc2)cc1[N+](=O)[O-],-,-,-,-,.,.
CCOc1ccc(CC(=O)Nc2ccc(-c3cn4c(n3)SCC4)cc2)cc1,-,-,-,5.1,-,-
Cc1ccc(OC(=O)N2CCN3C(=O)[C@@H](Cc4ccccc4)NC(=O)[C@H]3C2)cc1,-,-,-,-,.,.
COc1cccc(/C=C2\SC(N3CCCCC3)=NC2=O)c1OC,-,-,-,-,.,.
CN(C)/C=C1\N=C(c2ccccc2F)OC1=O,-,-,-,6.9,-,-
Cc1cccc(N2CCN(C(=O)c3cc(S(=O)(=O)N4CCOCC4)cn3C)CC2)c1C,-,-,-,-,.,.
Cc1cc(C)c(NC(=O)Cn2cnc3c(cnn3C(C)(C)C)c2=O)c(C)c1,-,-,-,-,.,.
Cc1c(C(=O)Nc2ccc3oc(-c4cccnc4)nc3c2)cccc1[N+](=O)[O-],-,-,-,11,-,-
CC(NC(=O)C(=O)Nc1cccc(Br)c1)c1ccccc1 (configuration not stated),-,-,-,-,.,.
Nc1ncnc(Nc2ccc(SC(F)F)cc2)c1[N+](=O)[O-],-,-,-,-,.,.
COc1ccccc1C1CC(=O)NC2=C1C(=O)CC(c1ccccc1Cl)C2 (configuration not stated),-,-,-,-,.,.
O=C(Nc1nc(-c2ccc(I)cc2)cs1)c1ccc(S(=O)(=O)N2CCc3ccccc32)cc1,-,-,-,-,.,.
COc1ccccc1C(NC(=O)c1nccc2ccccc12)c1nccn1C (configuration not stated),-,-,-,6.4,-,-
O=C(Nc1nc(-c2ccc(-c3ccccc3)cc2)cs1)c1cc2ccccc2oc1=O,-,-,-,-,.,.
CN(CCc1ccccn1)Cc1cccc2ccccc12,-,-,-,-,.,.
COc1ccc([N+](=O)[O-])cc1NC(C)C,-,-,-,5.0,-,-
CCOc1ccc(CC(=O)Nc2ccc(N3CCCC3=O)cc2)cc1,-,-,-,-,.,.
COC(=O)c1c(NC(=O)COC(=O)c2ccc([N+](=O)[O-])o2)sc2c1CCCCC2,-,-,-,-,.,.
Cc1sc2ncnc(Nc3ccncc3)c2c1C,-,-,-,5.3,-,-
COc1ccc(C(=O)OCCCOC(=O)c2ccc(OC)cc2OC)c(OC)c1,-,-,-,5.9,-,-
COC(=O)C1=C(C)NC(=O)CC1c1cccc(Oc2ccccc2)c1 (configuration not stated),-,-,-,8.3,-,-
CCCCn1c(=NC(=O)C(C)(C)C)c(C(=O)OCC)cc2c(=O)n3ccccc3nc21,-,-,-,5.3,-,-
O=C(Cc1ccccc1)N1CCC(=O)N(CC2CC2)CC1,-,-,-,9.9,-,-
CCOc1ccccc1N(C)C(=O)c1nn(-c2cc(OC)cc(OC)c2)c(=O)c2ccccc12,-,-,-,6.6,-,-
SMILES,TEAD-YAP inh,FBW7 act,MITF primary,GPR151 activ,GPR151 conf act,GPR119 ag
CCOC(=O)c1ccccc1NC(=O)C(C)N(c1ccc(Cl)cc1)S(C)(=O)=O (configuration not stated),-,-,-,-,.,.
CC1=C(C#N)C(=O)NC(=O)/C1=C\c1ccc(-c2ccc(Cl)c(Cl)c2)o1,-,-,-,-,.,.
Cc1cccc(N(CC(=O)N2CCN(c3ccccc3)CC2)S(=O)(=O)c2ccccc2)c1,-,-,-,5.8,-,-
O=C(N/N=C/c1cccc(Br)c1)c1ccccc1[N+](=O)[O-],-,-,-,-,.,.
CS(=O)(=O)c1ncc(Cl)c(C(=O)C(C#N)c2nc3ccc(Cl)cc3c(=O)[nH]2)n1 (configuration not stated),-,-,-,-,.,.
O=C(OCc1ccc(Br)cc1)c1ccc(N2CCCC2=O)cc1,-,-,-,7.3,-,-
Cc1nc2c(C(=O)NCc3ccccc3Cl)cnn2c(C)c1Cc1cccc(Cl)c1,-,-,-,5.3,-,-
O=C(Cn1cc2c(n1)CCCC2)N1CCCCC1,-,-,-,-,.,.
COc1ccc(S(=O)(=O)Nc2ccc(NC(C)=O)cc2)cc1Cl,-,-,-,-,.,.
COc1ccc(/C=N/NC(=O)C(=O)Nc2cccc(Cl)c2)cc1OC,-,-,-,7.4,-,-
COc1ccc(N2CCN(C3CCCN(C(=O)c4csc(SC)n4)C3)CC2)cc1 (configuration not stated),-,-,-,4.9,-,-
CC(Oc1ccc(Cl)cc1Cl)C(=O)NCCOc1cc(N2CCOCC2)ncn1 (configuration not stated),-,-,-,-,.,.
CCOC(=O)C1=C(C)OC(N)=C(C#N)C1c1ccccc1C(F)(F)F (configuration not stated),-,-,-,7.1,-,-
CCCNc1ncnc2c1nc(NCCCN1CCCC1=O)n2C(C)C,-,-,-,-,.,.
Cc1nnc(NC(=O)CCN2C(=O)C3C4C=CC(C4)C3C2=O)s1 (configuration not stated),-,-,-,-,.,.
COC(=O)c1ccc(-c2ccc(/C=C3\C(=O)NC(=O)C(C#N)=C3C)o2)cc1,-,-,-,-,.,.
O=C(Nc1ccc(S(=O)(=O)NCc2cccnc2)cc1)c1ccccc1Cl,-,-,-,-,.,.
CSc1ccccc1C(=O)Nc1ccccc1Cl,-,-,-,8.2,-,-
CN(C(=O)Cc1ccccc1)N(C)C(=O)Cc1ccccc1,-,-,-,5.0,-,-
Cc1csc(NC(=O)/C=C/c2cccc(Cl)c2)n1,-,-,-,5.0,-,-
CCN1C(=O)C(C)(C)COc2ccc(NC(=O)Nc3cc(OC)c(OC)c(OC)c3)cc21,-,-,-,-,.,.
O=C(O)CCCCNS(=O)(=O)c1ccccc1C(F)(F)F,-,-,-,9.4,-,-
O=C(CN1CCOCC1)Nc1ccc([N+](=O)[O-])cc1C(=O)Nc1ccccc1F,-,-,-,-,.,.
